SMILES strings stand for the structures. The campaign covered roughly 310,000 compounds. About 11,000 (3.5%) were called active. About 8% were inconclusive and are not listed. Shown is part of a subset that was picked to be rich in actives. A number with no mark means an inactive call. Calls come from the whole dose curve; as a rule, active = well fitted inhibition curve with a large enough effect; inconclusive = small, poorly fitted or top-dose-only effect, or effect the other way; inactive = flat fitted curve, though single readings scatter.
% is set by controls: 0 for no effect and ±100 for the full control effect; potency is the fitted concentration of half-maximal effect.

This assay can be described thus: VP16 counterscreen qHTS for inhibitors of ROR gamma transcriptional activity.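 Note: Gal4-VP16 expression switched on by copper sulfate through the metallothionein promoter; nearly all actives have a fitted effect of over 50% in size.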 As to conditions: Drosophila S2 Gal4-VP16 UAS-luciferase, luminescence, 20 h; series mostly up to 53.6 µM; activity, negative = inhibition: at the top concentration. (In general: The purpose of a counterscreen is to sort out artefacts and off-target activity.)
On to `CC1CC(=S)Nc2ccccc2N1Cc1ccccc1` (stereo not drawn), for which the Potency is 3.16 µM (active). `Cc1ccn2c(c1)nc(=O)c1cc(S(=O)(=O)N3CCC(C)CC3)ccc12`: the “activity, negative = inhibition” value was -1.64%. On the same count and under the same terms, in the case of `Cc1ccc(Cn2ccc(NC(=O)c3cc(C(C)C)on3)n2)cc1` it was 10%; in that of `O=C(Nc1ccc(NC(=O)c2ccccc2F)cc1)c1ccccc1F`, -2.15%. In the case of `Cc1cc(N2CCN(C)CC2)nc2ccc(NC(=S)N3CCOCC3)cc12`, the “activity, negative = inhibition” value is -2.43%. Same read-out and setting: in the case of `O=C(Nc1ccc(N2CCOCC2)c(Cl)c1)c1ccc(S(=O)(=O)N2CCOCC2)cc1` it was -8.97%; in that of `CC(=O)Cc1nsc(NC(=O)c2ccc(COc3ccc(C)cc3)o2)n1`, -3.91%. As to `O=C(O)c1ccccc1CSc1nc2ccccc2s1`, the “activity, negative = inhibition” value was -13.2%. Still for that read-out and setting: under `O=C(C[n+]1cc(Br)cc2ccccc21)c1ccc(F)cc1` stands 16.3%; under `CCc1ccc(OCC(=O)NCC(c2ccc(Cl)cc2)N2CCCCC2)cc1` (stereo not drawn), -13.5%.

In the case of `Cc1ccc(C2=C/C(=C\c3cccnc3)C(=O)O2)cc1`, the “activity, negative = inhibition” value is -8.91%.

As to `Cc1[nH]nc(-c2ccc(OCc3cnn(-c4ccccc4)c3)cc2O)c1Oc1ccc(Cl)cc1`, the Potency is 3.98 µM (active). For `COc1cccc(NC(=O)CCc2nnc3ccc(N4CCC(C)CC4)nn23)c1`, the “activity, negative = inhibition” value is -2.26%. As to `Cc1cccc(C(=O)c2cccc(C)c2)c1`, the “activity, negative = inhibition” value was -10.7%.

With `CC1(C)C(c2cccs2)=[N+]([O-])C2(CCCCC2=O)N1O` (stereo not drawn), the “activity, negative = inhibition” value was 0%.

In the case of `COc1ccc(CCNC(=O)CN2C(=O)CCSc3ccccc32)c(OC)c1`, the “activity, negative = inhibition” value is 3.66%. Consider `O=C(N/N=C/c1sc(N2CCCCC2)nc1-c1cccs1)c1cccnc1`, for which the Potency is 10 µM (active). For `CN(c1ccccc1)S(=O)(=O)c1cc(C(=O)Nc2nc3ccccc3[nH]2)ccc1Cl`, the Potency is 3.16 µM (active). Regarding `CCn1c(/C=C/c2ccc([N+](=O)[O-])o2)nc2ccccc2c1=O`, the Potency is 11.2 µM (active).

Regarding `CCOC(=O)CSc1nnc(NC(=O)C2CC(=O)N(c3ccc(F)cc3)C2)s1` (stereo not drawn), the “activity, negative = inhibition” value was 9.21%. Take `CCC1Oc2ccccc2N(CC(=O)NCCCN2CCN(CC)CC2)C1=O` (stereo not drawn): the “activity, negative = inhibition” value was 6.78%.

In the case of `C=C1CCN(C(CC(C)C)C(=O)N2CCOCC2)S(=O)(=O)c2ccccc21` (stereo not drawn), the “activity, negative = inhibition” value was 1.67%.

`CCc1ccc(NC2Nc3cc(C)nn3S2)cc1` (stereo not drawn): the Potency was 5.01 µM (active). With `Cc1cc(NC(=O)CSc2nc(=O)cc(N)n2-c2ccc(F)cc2)no1`, the “activity, negative = inhibition” value was 8.25%. Take `COc1ccc(/C=C/C2=CC(C)(C)NC(=S)N2)c(OC)c1`: the Potency was 3.55 µM (active). Regarding `Cc1cccc(NC(=S)NC(=O)c2ccc(Br)o2)c1`, the “activity, negative = inhibition” value was -67.7%. The same measure, in the same setting: in the case of `CCCCC(C(=O)NC(C)(C)C)N(Cc1ccccc1)C(=O)c1snc(C(N)=O)c1N` (stereo not drawn) it was 12.3%.

Turning to `Cc1ccc(S(=O)(=O)NC(=O)c2cccc(C)c2)cc1`, the “activity, negative = inhibition” value is -7.96%. With `Cc1nn(-c2ccccc2)c2c1c(C)c(CCC(=O)NCC1CCCO1)c(=O)n2C` (stereo not drawn), the “activity, negative = inhibition” value was -5.19%. On the same count and under the same terms, in the case of `COc1ccc(OC)c(NC(=O)CN(C)CCOc2ccc(Br)cc2)c1` it was -7.46%. As for `Brc1cc(/C=N/n2cnnc2)oc1Br`, the “activity, negative = inhibition” value was -2.44%. The same measure, in the same setting: under `O=C1CC(Sc2ncn[nH]2)C(=O)N1c1ccccc1` (stereo not drawn) stands 1.14%.

Consider `O=C1C=C(c2ccc(Cl)cc2)C(=O)N1Nc1ccccc1`, for which the Potency is 3.98 µM (active). As to `O=C(Nc1cn(-c2ccccc2)nc1-c1ccccc1)c1ccccc1`, the “activity, negative = inhibition” value was -10.9%. Regarding `COCCc1nn2c(=O)cc(COC(=O)c3cc(OC)c(OC)c(OC)c3)nc2s1`, the “activity, negative = inhibition” value was 1.47%. On the same count and under the same terms, in the case of `COCCCNS(=O)(=O)c1cccc(S(=O)(=O)c2cccc(S(=O)(=O)NCCCOC)c2)c1` it was -23.9%; in that of `CN(c1ccccc1)S(=O)(=O)c1ccc2[nH]c(=O)[nH]c2c1`, -15.9%. In the case of `COc1cc2c(cc1OC)C(C)N(S(=O)(=O)c1cnc(Cl)c(Cl)c1)CC2` (stereo not drawn), the “activity, negative = inhibition” value is -0.844%. `COc1cc(/C=N/NC(=O)c2ccc(N3CCCC3=O)cc2)ccc1O`: the “activity, negative = inhibition” value is 6.95%. As for `O=Cc1cn(Cc2ccccc2)nc1-c1cccnc1`, the “activity, negative = inhibition” value is 1.13%. Still for that read-out and setting: in the case of `CCOc1cc(C2/C(=C(/O)c3ccc(S(=O)(=O)N4CCCCC4)cc3)C(=O)C(=O)N2CCOC)ccc1O` (stereo not drawn) it was -12.6%; in that of `O=C(NCC(=O)N1CCN(c2ncc(C(F)(F)F)cc2Cl)CC1)c1ccc(Br)o1`, -12.2%.

`COc1ccc(NC(=S)NCC2CCN(c3ccc(OC)cc3)C2)cc1` (stereo not drawn): the Potency is 4.47 µM (active). On the same count and under the same terms, under `COc1cc(SC#N)ccc1N=Cc1c(C)[nH]n(-c2ccc(C)cc2)c1=O` stands 5.62 µM (active). In the case of `Cc1ccc(NC(=S)Nc2ncccc2C)c(C)c1`, the Potency was 7.08 µM (active).

`O=C(/C=C/c1ccco1)Nc1cccc(-c2nc3ccccc3[nH]2)c1`: the “activity, negative = inhibition” value is 12.4%. As to `COc1ccc(-c2oc3ncnc(NCCCO)c3c2-c2ccc(OC)cc2)cc1`, the “activity, negative = inhibition” value was -13.1%. As for `COc1ccc(/C=C(\C#N)c2c[nH]c3ccccc23)cc1`, the “activity, negative = inhibition” value is -10.3%. The same measure, in the same setting: under `Cc1c(C)c2c(OCC(=O)NCCCO)cc3c(c2oc1=O)CCC(C)(C)O3` stands 4.21%. The same measure, in the same setting: in the case of `CCCc1nc(SCC(=O)N2CCCC2)c2c(=O)n(C)c(=O)n(C)c2n1` it was 7.13%. For the compound `CC(=O)c1nn(-c2cccc(C(F)(F)F)c2)c(=O)[nH]c1=O`, the “activity, negative = inhibition” value was 6.04%. Still for that read-out and setting: in the case of `Cc1ccc(S(=O)(=O)NC2CCCCCC2)cc1C(N)=O` it was -7.37%. As for `COC(=O)c1ccc(NC(=S)Nc2cccc(C)n2)cc1`, the Potency was 7.08 µM (active).

Source of the values: PubChem BioAssay AID2546 (National Center for Advancing Translational Sciences (NCATS), 2010).
